# Bioassay records (PubChem BioAssay)
# T cruzi growth-1 – T. cruzi proliferation inhibition; T. cruzi beta-gal in NIH3T3, GalScreen luminescence, 90 h; inhibition, % at 8.34 µM; hit rate 5.9% among 77,000;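 active = mean inhibition above about 93%, with at least 55% of replicates each passing it, limit read from the data, passing the limit was not always enough; inconclusive = only one of those two conditions holds; inactive = neither condition holds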
# C diff growth – blocks growth of Clostridium difficile; Clostridium difficile clinical isolate growth, OD600, 24 h; hits give low values; growth activity, negative = inhibition, % at 16 µg/mL (by protocol); hit rate 0.25% among 86,000; AID 1259249;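 active = mean growth activity at or below -80% and every replicate also at or below -80%; inconclusive = mean at or below -80% but some replicate above -80%; inactive = mean growth activity above -80%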
# Pf Dd2 growth – P. falciparum Dd2 growth inhibition; activity change, % at 10 µM; AID 1159554; hit rate 2.3% among 94,000; SYBR Green, 72 h; hits give low values; in the data active = activity change below about -80%; inconclusive = no clear call, values can overlap the other calls
# T cruzi growth-2 – blocks T. cruzi growth in NIH3T3 host cells. AID 651739. T. cruzi beta-gal in NIH3T3, GalScreen luminescence, 90 h. hit rate 72% among 5,600. inhibition, % at 8.35 µM. shares compounds with T cruzi growth-1;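 active = mean replicate inhibition above about 95% and at least 55% of replicates individually reaching it, limit read from the data; inconclusive = only one of the two criteria is met; inactive = neither criterion is met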
# T cruzi growth-3 – inhibitors of T. cruzi proliferation | T. cruzi beta-gal in NIH3T3, GalScreen luminescence, 90 h | hit rate 21% among 5,600 | inhibition, % at 2.09 µM | shares compounds with T cruzi growth-1;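 active = mean inhibition above about 95%, with at least 55% of replicates also reaching it, limit read from the data; inconclusive = meets just one of the two conditions; inactive = meets neither condition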
# NIH3T3 tox – kills mouse NIH/3T3 fibroblasts; cytotoxicity (signal decrease), % at 8.35 µM; NIH/3T3 viability, CellTiter-Glo ATP luminescence, 90 h; hit rate 14% among 5,600; shares compounds with T cruzi growth-1;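 active = mean signal decrease across replicates above about 35% based on untreated-well scatter, with enough replicates individually passing, limit read from the data; inconclusive = no rule stated though some were filed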
# 3T3 cytotox 2 – NIH/3T3 (mouse) viability loss; shares compounds with T cruzi growth-1; inhibition, % at 24.9 µM; NIH/3T3 viability, CellTiter-Glo ATP luminescence, 90 h; AID 651744; hit rate 56% among 5,600;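 active = mean loss of cell viability signal at or above a set limit, and enough replicates individually reaching it; inconclusive = meets only the mean limit or only the replicate share; inactive = meets neither condition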
# Hits are given with their value; . = inactive; ? = inconclusive; / = not tested or not shown. Rows were chosen to be rich in hits. Some 6.8% of all compounds tested hit in one or more screens of this group.
SMILES,T cruzi growth-1,C diff growth,Pf Dd2 growth,T cruzi growth-2,T cruzi growth-3,NIH3T3 tox,3T3 cytotox 2
O=C(C[C@@H]1C=C[C@H](NC(=O)c2cnccn2)[C@@H](CO)O1)NCc1ccccc1F,.,/,.,/,/,/,/
O=C(C[C@H]1CC[C@H]2[C@@H](COC[C@@H](O)CN2Cc2ccncc2)O1)NCC1CC1,.,.,.,/,/,/,/
Cc1ccccc1-c1ccccc1[C@H]1[C@@H](C#N)N(C(=O)c2ccc(F)cc2)[C@H]1CO,/,.,.,/,/,/,/
CC(C)NC(=O)N1CCCCN2[C@H](CO)[C@@H](c3ccc(C#Cc4ccccc4F)cc3)[C@H]2C1,112.4,.,.,100.0,.,.,103.5
C[C@@H]1CN([C@@H](C)CO)S(=O)(=O)c2ccc(C#CC3CCCCC3)cc2O[C@H]1CN(C)Cc1cccnc1,.,/,.,/,/,/,/
O=C(C[C@H]1CC[C@@H]2[C@H](COC[C@@H](O)CN2C(=O)Nc2ccc(Cl)cc2)O1)N1CCCCC1,.,.,.,/,/,/,/
OC[C@@H]1Nc2ccc(-c3ccccc3)cc2[C@H]2[C@@H]1CCN2Cc1ccc(F)cc1,105,.,.,104,111,.,103
COc1ccccc1C#Cc1ccc([C@@H]2[C@H](CO)N3CCCCN(C(=O)C4CCC4)C[C@@H]23)cc1,.,.,.,/,/,/,/
C[C@H](CO)N1C[C@H](C)[C@H](CN(C)S(=O)(=O)c2ccccc2)Oc2c(NC(=O)Nc3cccc4ccccc34)cccc2C1=O,/,.,.,/,/,/,/
C[C@H](CO)N1C[C@H](C)[C@@H](CN(C)C(=O)Nc2ccc(F)cc2)Oc2ccc(NC(=O)Cc3cn(C)c4ccccc34)cc2CC1=O,.,.,.,/,/,/,/
C[C@@H]1CCCCO[C@@H](CN(C)C(=O)Nc2cccc3ccccc23)[C@H](C)CN([C@H](C)CO)C(=O)c2cc(NS(=O)(=O)c3ccc(Cl)cc3)ccc2O1,.,.,.,/,/,/,/
CCCNC(=O)C[C@H]1CC[C@@H]2[C@H](COc3ccc(NC(=O)c4cccs4)cc3C(=O)N2C)O1,.,.,.,/,/,/,/
CC(C)CC#Cc1ccc2c(c1)O[C@@H](CN(C)C(=O)C1CCC1)[C@H](C)CN([C@H](C)CO)S2(=O)=O,?,.,.,102.3,.,.,101.1
CC(C)NC(=O)N(C)C[C@H]1Oc2c(NC(=O)C3CC3)cccc2C(=O)N([C@H](C)CO)C[C@H]1C,97,.,.,.,.,.,.
O=C(NC[C@H]1N[C@H](CO)[C@@H]1c1ccc(C2=CCCCC2)cc1)c1ccc(F)cc1,96,.,.,100,.,.,106
O=C(c1ccc(F)cc1)N1CC(=O)N2[C@H](C1)[C@H](c1ccc(-c3cccnc3)cc1)[C@@H]2CO,/,.,.,/,/,/,/
COc1cccc(-c2ccc(C3[C@@H]4CN(S(=O)(=O)c5ccccc5)C[C@H]3N4)cc2)c1 (stereo not given in full),/,.,.,/,/,/,/
C[C@@H]1CN([C@@H](C)CO)S(=O)(=O)c2ccc(Br)cc2O[C@@H]1CN(C)S(=O)(=O)c1ccc(F)cc1,.,.,.,/,/,/,/
COCC(=O)Nc1ccc2c(c1)C(=O)N(C)[C@@H]1CC[C@H](CC(=O)NCCc3ccncc3)O[C@H]1CO2,.,.,.,/,/,/,/
C[C@@H]1CN([C@H](C)CO)S(=O)(=O)c2ccc(-c3ccccc3)cc2O[C@@H]1CN(C)S(=O)(=O)c1ccccc1F,122,.,.,100,.,.,36
O=C(Nc1ccccc1Cl)N1C[C@@H]2[C@H](c3ccccc31)[C@@H](CO)N2C(=O)c1cccnc1,.,.,.,/,/,/,/
Cc1noc(C)c1S(=O)(=O)Nc1ccc2c(c1)C(=O)N([C@@H](C)CO)C[C@@H](C)[C@H](CN(C)S(=O)(=O)c1ccc(Cl)cc1)OCCCC[C@@H](C)O2,.,.,.,/,/,/,/
C[C@@H]1CN([C@@H](C)CO)S(=O)(=O)c2ccc(-c3ccccc3F)cc2O[C@@H]1CN(C)S(C)(=O)=O,.,.,.,/,/,/,/
C/C=C/c1ccccc1[C@@H]1[C@@H](C#N)N(S(=O)(=O)c2cccc(F)c2)[C@H]1CO,/,.,.,/,/,/,/
